# Results from PubChem BioAssay AID1159580 (chemical genetic matrix, 2015).
# The campaign covered roughly 5,500 compounds. About 2,000 (36%) were called active. Not shown: some 18% with an inconclusive outcome. This is one part of the list. A number with no mark means an inactive call. No stated cut-off is given here; in the data, active means normalized growth mostly below about 0.91 (no sharp cut-off); inconclusive means no clear call, values can overlap the other calls; inactive means mostly above about 0.92.
# Experiment: chemical genetic growth profiling, strain panel (AID 1159580);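 further: tested at 20 µM; growth read once vehicle control cultures reached saturation at 30 °C; 1 = growth at the plate median or of vehicle wells; lower values mean less growth of the strain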
# Conditions: S. cerevisiae deletion strains, growth OD
smiles,measurement,setting,value
CC(=O)Oc1ccc2c(c1)CCC1C2CCC2(C)C1CC(OC(C)=O)C2OC(C)=O (stereo unspecified),normalized growth,"locus YAL021C, strain ccr4, active compounds read low",0.948
same,normalized growth,"locus YAL026C, strain drs2, active compounds read low",1.01
same,normalized growth,"locus YAL030W, strain snc1, active compounds read low",0.97
same,normalized growth,"locus YBL061C, strain skt5, active compounds read low",0.997
same,normalized growth,"locus YBR009C, strain hhf1, active compounds read low",0.985
same,normalized growth,"locus YBR023C, strain chs3, active compounds read low",0.983
same,normalized growth,"locus YBR171W, strain sec66, active compounds read low",1
same,normalized growth,"locus YBR231C, strain swc5, active compounds read low",0.982
same,normalized growth,"locus YBR279W, strain paf1, active compounds read low",0.987
same,normalized growth,"locus YCL011C, strain gbp2, active compounds read low",0.994
same,normalized growth,"locus YCL016C, strain dcc1, active compounds read low",0.978
same,normalized growth,"locus YCL069W, strain vba3, active compounds read low",0.993
same,normalized growth,"locus YCR088W, strain abp1, active compounds read low",0.992
same,normalized growth,"locus YDL005C, strain med2, active compounds read low",0.987
same,normalized growth,"locus YDL040C, strain nat1, active compounds read low",0.975
same,normalized growth,"locus YDR001C, strain nth1, active compounds read low",1.01
same,normalized growth,"locus YDR069C, strain doa4, active compounds read low",0.954
same,normalized growth,"locus YDR137W, strain rgp1, active compounds read low",0.925
same,normalized growth,"locus YDR159W, strain sac3, active compounds read low",0.902
same,normalized growth,"locus YDR195W, strain ref2",0.992
same,normalized growth,"locus YDR297W, strain sur2, active compounds read low",0.988
same,normalized growth,"locus YDR334W, strain swr1, active compounds read low",0.987
same,normalized growth,"locus YDR335W, strain msn5, active compounds read low",1.01
same,normalized growth,"locus YDR392W, strain spt3, active compounds read low",0.856
same,normalized growth,"locus YEL003W, strain gim4, active compounds read low",0.986
same,normalized growth,"locus YEL037C, strain rad23, active compounds read low",1.02
same,normalized growth,"locus YEL061C, strain CIN8 (second series), active compounds read low",1.01
same,normalized growth,"locus YER015W, strain faa2, active compounds read low",0.985
same,normalized growth,"locus YER016W, strain bim1, active compounds read low",0.973
same,normalized growth,"locus YER111C, strain swi4, active compounds read low",0.994
same,normalized growth,"locus YER155C, strain BEM2 (second series), active compounds read low",1
same,normalized growth,"locus YFR010W, strain ubp6, active compounds read low",0.997
same,normalized growth,"locus YGL167C, strain pmr1, active compounds read low",0.98
same,normalized growth,"locus YGL173C, strain kem1, active compounds read low",0.99
same,normalized growth,"locus YGL227W, strain vid30, active compounds read low",0.995
same,normalized growth,"locus YGL240W, strain doc1, active compounds read low",0.935
same,normalized growth,"locus YGL253W, strain hxk2, active compounds read low",0.997
same,normalized growth,"locus YHR013C, strain ard1, active compounds read low",0.961
same,normalized growth,"locus YHR027C, strain rpn1, active compounds read low",0.987
same,normalized growth,"locus YHR142W, strain chs7, active compounds read low",0.968
same,normalized growth,"locus YJL092W, strain hpr5, active compounds read low",1.01
same,normalized growth,"locus YJL095W, strain BCK1 (second series), active compounds read low",0.984
same,normalized growth,"locus YJL115W, strain asf1, active compounds read low",1.01
same,normalized growth,"locus YJL129C, strain trk1, active compounds read low",0.967
same,normalized growth,"locus YJL154C, strain vps35, active compounds read low",0.985
same,normalized growth,"locus YJL164C, strain tpk1, active compounds read low",0.952
same,normalized growth,"locus YJL166W, strain qcr8, active compounds read low",0.987
same,normalized growth,"locus YJL187C, strain SWE1, active compounds read low",0.99
same,normalized growth,"locus YKL160W, strain elf1, active compounds read low",0.962
same,normalized growth,"locus YKR026C, strain gcn3, active compounds read low",1.01
same,normalized growth,"locus YKR091W, strain srl3, active compounds read low",0.988
same,normalized growth,"locus YLL001W, strain dnm1, active compounds read low",1
same,normalized growth,"locus YLL026W, active compounds read low",0.964
same,normalized growth,"locus YLL041C, strain sdh2, active compounds read low",0.999
same,normalized growth,"locus YLR027C, strain aat2, active compounds read low",0.995
same,normalized growth,"locus YLR221C, strain rsa3, active compounds read low",0.978
same,normalized growth,"locus YLR258W, strain gsy2, active compounds read low",0.988
same,normalized growth,"locus YLR262C, strain YPT6 (second series), active compounds read low",0.877
same,normalized growth,"locus YLR320W, strain mms22, active compounds read low",0.943
same,normalized growth,"locus YLR342W, strain FKS1, active compounds read low",0.971
same,normalized growth,"locus YLR357W, strain rsc2, active compounds read low",0.952
same,normalized growth,"locus YLR370C, strain arc18, active compounds read low",0.989
same,normalized growth,"locus YLR384C, strain iki3, active compounds read low",0.983
same,normalized growth,"locus YML120C, strain ndi1, active compounds read low",0.997
same,normalized growth,"locus YMR058W, strain fet3, active compounds read low",1
same,normalized growth,"locus YMR125W, strain sto1, active compounds read low",1
same,normalized growth,"locus YMR129W, active compounds read low",0.995
same,normalized growth,"locus YMR205C, strain PFK2, active compounds read low",0.972
same,normalized growth,"locus YMR231W, strain pep5, active compounds read low",0.996
same,normalized growth,"locus YNL071W, strain lat1, active compounds read low",0.962
same,normalized growth,"locus YNL209W, strain ssb2, active compounds read low",0.976
same,normalized growth,"locus YNL248C, strain rpa49, active compounds read low",0.991
same,normalized growth,"locus YNL322C, strain KRE1 (second series), active compounds read low",0.966
same,normalized growth,"locus YNR049C, strain mso1, active compounds read low",1
same,normalized growth,"locus YOR001W, strain rrp6, active compounds read low",0.983
same,normalized growth,"locus YOR070C, strain gyp1, active compounds read low",0.995
same,normalized growth,"locus YOR080W, strain dia2, active compounds read low",0.987
same,normalized growth,"locus YOR083W, strain WHI5, active compounds read low",0.952
same,normalized growth,"locus YOR106W, strain vam3, active compounds read low",0.954
same,normalized growth,"locus YOR265W, strain rbl2, active compounds read low",0.996
same,normalized growth,"locus YOR270C, strain vph1, active compounds read low",0.925
same,normalized growth,"locus YOR290C, strain snf2, active compounds read low",0.97
same,normalized growth,"locus YPL051W, strain arl3, active compounds read low",0.967
same,normalized growth,"locus YPL078C, strain atp4, active compounds read low",0.987
same,normalized growth,"locus YPL106C, strain sse1, active compounds read low",0.831 (active)
same,normalized growth,"locus YPL240C, strain hsp82, active compounds read low",0.995
